Data taken from the supplement of paper PMC9492666.
Structures can show the parent of a compound that is named as a salt.

Experiments:
Conditions in all cases: 72 h
HCC1937 [1] = assay: relative cell viability, compound alone, vs DMSO (fraction of DMSO control); higher = less growth inhibition
MDA-MB-231 [2] = assay: as above
HCC1937 [3] = assay: relative cell viability, compound + RSL3, vs DMSO (fraction of DMSO control); higher = less growth inhibition
MDA-MB-231 [4] = assay: as above
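For relative cell viability, compound + RSL3, vs DMSO in this document: breast cancer cell viability read out with the CCK-8 kit after co-treatment of each compound with the ferroptosis inducer RSL3.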
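For relative cell viability, compound alone, vs DMSO in this document: viability read out with the CCK-8 kit in 96-well plates, screening a set of 303 compounds acting on lipid metabolism targets.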

| SMILES | relative cell viability (HCC1937 [1]) | relative cell viability (MDA-MB-231 [2]) | relative cell viability (HCC1937 [3]) | relative cell viability (MDA-MB-231 [4]) |
| --- | --- | --- | --- | --- |
| CNC(=O)c1cccc(NC(=O)N2CCC(Oc3ccccc3Cl)CC2)c1 | 0.991 | 0.974 | – | – |
| Cn1nc(C(=O)N(Cc2ccccc2)Cc2ccc(C(=O)O)cc2)c2c1-c1cc(Cl)ccc1OC2 [Nidufexor] | 0.937 | 0.932 | – | – |
| CC(C)=CCC(O)C1=CC(=O)c2c(O)ccc(O)c2C1=O (single isomer, unassigned; (+)) [(+)-Shikonin] | 0.2 | 0.529 | – | – |
| COc1ccc([C@@H]2OC[C@H]3[C@@H]2CO[C@@H]3c2ccc(O[C@@H]3O[C@H](CO)[C@@H](O)[C@H](O)[C@H]3O)c(OC)c2)cc1OC [Forsythin] | 1.22 | 1.06 | – | – |
| CC(C)c1cc(C(C)C)c(CC(=O)NS(=O)(=O)Oc2c(C(C)C)cccc2C(C)C)c(C(C)C)c1 [Avasimibe] | 0.707 | 0.832 | – | – |
| CC(C)[C@H]1CC[C@H](C(=O)N[C@H](Cc2ccccc2)C(=O)O)CC1 [Nateglinide] | 0.682 | 0.869 | – | – |
| COCCNC(=O)Nc1ccc2nc(-c3cccs3)c(-c3cccs3)nc2c1 [Ac-CoA Synthase Inhibitor1] | 0.959 | 0.91 | – | – |
| O=C(c1ccc(NS(=O)(=O)c2cccc3cccnc23)cc1)N1CCN(CC2CC2)CC1 [Mitapivat] | 0.95 | 0.935 | – | – |
| N#Cc1ccc(Oc2cccc(NC(=O)Nc3ccc(Cl)c(C(F)(F)F)c3)c2)cc1 | 0.1 | 0.276 | – | – |
| CC(C)C1=CC2=CC[C@@H]3[C@](C)(CCC[C@@]3(C)C(=O)O)[C@H]2CC1 [Abietic Acid] | 1.02 | 1.07 | – | – |
| Cc1ccc(CN(CC(O)COc2cccc3[nH]ccc23)C(C)(C)C)cc1 (configuration not stated) | 0.994 | 0.988 | – | – |
| CN(CCOc1ccc(CC2SC(=O)NC2=O)cc1)c1ccccn1 (configuration not stated) [Rosiglitazone] | 1.43 | 0.969 | – | – |
| CCCCCCCCCCC[C@@H](C[C@@H]1OC(=O)[C@H]1CCCCCC)OC(=O)[C@H](CC(C)C)NC=O [Orlistat] | 0.977 | 0.809 | – | – |
| Cc1cc(N2C[C@@H](C)N[C@@H](C)C2)ncc1-c1ccc(-c2nc3c(ccn3C)c(=O)[nH]2)cc1 | 0.855 | 1.05 | – | – |
| C=C[C@H]1CN2CC[C@H]1C[C@@H]2[C@@H](O)c1ccnc2ccc(OC)cc12 [Quinidine sulfate] | 0.803 | 1.02 | – | – |
| CC(=O)O[C@H](CC=C(C)C)C1=CC(=O)c2c(O)ccc(O)c2C1=O [Acetyl shikonin] | 1.08 | 1.06 | – | – |
| Cc1nc2ccc(C(=O)N3CCC4(CC3)CC(=O)c3c(cnn3C(C)C)C4)cc2[nH]1 | 0.71 | 0.859 | – | – |
| CCCCCCCCCCCCCCOc1ccc(C(=O)O)o1 | 1.07 | 1 | – | – |
| CC(c1cc2ccccc2s1)N(O)C(N)=O (configuration not stated) [Zileuton] | 1.21 | 0.906 | – | – |
| O=C(O)c1cc2c(Cl)c(N3CCN(S(=O)(=O)c4c(Cl)cccc4Cl)CC3)ccc2o1 [Vonafexor] | 1.16 | 1.16 | – | – |
| CC1=C[C@]2(O)O[C@@]3(CC2=C(C)C)[C@@H](C)CC[C@@H]13 [Curcumenol] | 0.868 | 0.863 | – | – |

| SMILES | relative cell viability (HCC1937 [1]) | relative cell viability (MDA-MB-231 [2]) | relative cell viability (HCC1937 [3]) | relative cell viability (MDA-MB-231 [4]) |
| --- | --- | --- | --- | --- |
| CCNC1(C(N)=O)CCN(c2ncnc3c2nc(-c2ccccc2Cl)n3-c2ccc(Cl)cc2)CC1 [Otenabant] | 0.906 | 0.915 | – | – |
| CC(C)(Oc1ccc(C(=O)c2ccc(Cl)cc2)cc1)C(=O)O [Choline Fenofibrate] | 0.928 | 1.07 | – | – |
| CCOC(=O)C(C)(C)Oc1ccc(Cl)cc1 [Clofibrate] | 1.15 | 0.9 | – | – |
| CC(C)(C)N1C(=O)C(Nc2ccc(N3CCCCC3)cc2)=C(c2ccccc2)S1(=O)=O | 1.15 | 0.947 | – | – |
| N=C(N)NCCC(=O)O [3-Guanidinopropionic Acid] | 0.734 | 0.94 | – | – |
| CCN(CC)C(=O)N1CCN(C)CC1 [Diethylcarbamazine citrate] | 0.699 | 0.856 | – | – |
| CCCc1c(-c2ccccc2)[nH]n(-c2ccccn2)c1=O [APX-115 free base] | 0.838 | 0.835 | – | – |
| O=C(O)c1c[nH]c2cc(Cl)c(-c3ccc(C4(O)CCC4)cc3)cc12 | 0.958 | 0.914 | – | – |
| CC1(N)CCN(c2cnc(-c3cccc(Cl)c3Cl)c(N)n2)CC1 [SHP099 hydrochloride] | 0.768 | 1.02 | – | – |
| O=C(/C=C/c1ccc(/C=C/C(=O)Nc2ccc(C3=NCCN3)cc2)cc1)Nc1ccc(C2=NCCN2)cc1 | 0.772 | 0.765 | – | – |
| CCOC(=O)c1c(NC(=O)CN2CCN(C(=O)c3ccco3)CC2)sc2c1CCC2 | 0.857 | 0.967 | – | – |
| O=C(O)Cc1cccc(OCCCN(Cc2cccc(C(F)(F)F)c2Cl)CC(c2ccccc2)c2ccccc2)c1 | 0.78 | 1.11 | – | – |
| CC(=O)N1CCN(c2ccc(OCC3COC(Cn4ccnc4)(c4ccc(Cl)cc4Cl)O3)cc2)CC1 (configuration not stated) [Ketoconazole] | 1.3 | 0.897 | – | – |
| CN(C)C(=O)Nc1cccc(-c2ccc(N(C)C)cc2)c1 [Atglistatin] | 0.661 | 0.83 | – | – |
| CN1CC(O)C2=C/C(=N/NC(N)=O)C(=O)C=C21 (configuration not stated) [Carbazochrome] | 0.793 | 0.871 | – | – |
| Oc1ccc2c(c1)OCO2 [Sesamol] | 0.804 | 0.831 | – | – |
| Cc1c(C(=O)Nc2ccc(CO)cc2)nnn1Cc1ccc(Cl)c(Cl)c1 | 0.975 | 0.95 | – | – |
| CN(C)C(=O)Nc1cccc(-c2ccc(N(C)C)cc2)c1 [Atglistatin] + COC(=O)c1ccc([C@H]2c3[nH]c4ccccc4c3C[C@H](C(=O)OC)N2C(=O)CCl)cc1 [RSL3] | – | – | 0.321 | 0.562 |
| O=c1cc(-c2ccc(O)c(-c3c(O)cc(O)c4c(=O)cc(-c5ccc(O)cc5)oc34)c2)oc2cc(O)cc(O)c12 [Amentoflavone] + COC(=O)c1ccc([C@H]2c3[nH]c4ccccc4c3C[C@H](C(=O)OC)N2C(=O)CCl)cc1 [RSL3] | – | – | 0.318 | 0.496 |
| O=S(=O)(O)c1ccc2cc(N=Nc3cc(S(=O)(=O)O)c4cccnc4c3O)ccc2c1 | 0.987 | 0.851 | – | – |
| CN(C)C(=N)NC(=N)N [Metformin hydrochloride] | 0.98 | 0.95 | – | – |

| SMILES | relative cell viability (HCC1937 [1]) | relative cell viability (MDA-MB-231 [2]) | relative cell viability (HCC1937 [3]) | relative cell viability (MDA-MB-231 [4]) |
| --- | --- | --- | --- | --- |
| COc1ccc(/C=C/c2cc(O)cc(O[C@@H]3O[C@H](CO)[C@@H](O)[C@H](O)[C@H]3O)c2)cc1 [Deoxyrhapontin] | 0.932 | 0.995 | – | – |
| Cc1coc2c1C(=O)C(=O)c1c-2ccc2c(C)cccc12 [Tanshinone I] | 0.287 | 0.51 | – | – |
| Cc1c(C)c2c(c(C)c1O)CCC(C)(COc1ccc(CC3SC(=O)NC3=O)cc1)O2 (configuration not stated) [Troglitazone] | 0.718 | 0.984 | – | – |
| Cc1cc(=O)oc2c(O)c(O)ccc12 [7,8-Dihydroxy-4-methylcoumarin] + COC(=O)c1ccc([C@H]2c3[nH]c4ccccc4c3C[C@H](C(=O)OC)N2C(=O)CCl)cc1 [RSL3] | – | – | 0.539 | 0.7 |
| CCCCC[C@H](O)CC(=O)CCc1ccc(O)c(OC)c1 [6-Gingerol] | 0.646 | 0.862 | – | – |
| COc1ccc(-c2coc3cc(OC)ccc3c2=O)cc1 [4',7-Dimethoxyisoflavone] + COC(=O)c1ccc([C@H]2c3[nH]c4ccccc4c3C[C@H](C(=O)OC)N2C(=O)CCl)cc1 [RSL3] | – | – | 0.251 | 0.36 |
| O=C(Nc1ccc(C(O)(C(F)(F)F)C(F)(F)F)cc1)c1ccccc1Cl + COC(=O)c1ccc([C@H]2c3[nH]c4ccccc4c3C[C@H](C(=O)OC)N2C(=O)CCl)cc1 [RSL3] | – | – | 0.489 | 0.616 |
| COc1cc([C@@H]2Oc3c(O)cc([C@H]4Oc5cc(O)cc(O)c5C(=O)[C@@H]4O)cc3[C@H]2CO)ccc1O [Silychristin] | 1.04 | 1.02 | – | – |
| COP(=O)(OC)OC(c1ccc(Cl)cc1)P(=O)(OC)OC (configuration not stated) [Mifobate] + COC(=O)c1ccc([C@H]2c3[nH]c4ccccc4c3C[C@H](C(=O)OC)N2C(=O)CCl)cc1 [RSL3] | – | – | 0.632 | 0.669 |
| Cc1nc(Nc2cnn(C3CCNCC3)c2)nc2c1N(C)C(=O)c1cc3ccccc3cc1N2C + COC(=O)c1ccc([C@H]2c3[nH]c4ccccc4c3C[C@H](C(=O)OC)N2C(=O)CCl)cc1 [RSL3] | – | – | 0.31 | 0.287 |
| COc1cc(O)c2c(c1)O[C@H](c1ccc(O)cc1)CC2=O [Sakuranetin] | 0.627 | 0.941 | – | – |
| O=C(Nc1ccccc1)N1CCN(c2nc(-c3ccccc3)ns2)CC1 + COC(=O)c1ccc([C@H]2c3[nH]c4ccccc4c3C[C@H](C(=O)OC)N2C(=O)CCl)cc1 [RSL3] | – | – | 0.281 | 0.406 |
| CC1=C(C)C(=O)C(C(CCCCCC(=O)O)c2ccccc2)=C(C)C1=O (configuration not stated) [Seratrodast] | 1.37 | 0.809 | – | – |
| Cc1c2c(=O)n(-c3ccccc3Cl)[nH]c2cc(=O)n1Cc1ccccn1 | 0.973 | 1.07 | – | – |
| CCOC(=O)N1c2ccc(C(F)(F)F)cc2[C@@H](N(Cc2cc(C(F)(F)F)cc(C(F)(F)F)c2)C(=O)OC)C[C@H]1CC [Torcetrapib] + COC(=O)c1ccc([C@H]2c3[nH]c4ccccc4c3C[C@H](C(=O)OC)N2C(=O)CCl)cc1 [RSL3] | – | – | 0.642 | 0.458 |
| COc1ccc2c(c1)CCC1C2CCC2(C)C(NCCCCCCN3C(=O)C=CC3=O)CCC12 (configuration not stated) + COC(=O)c1ccc([C@H]2c3[nH]c4ccccc4c3C[C@H](C(=O)OC)N2C(=O)CCl)cc1 [RSL3] | – | – | 0.243 | 0.36 |
| CCN(CC)CCCC(C)Nc1c2ccc(Cl)cc2nc2ccc(OC)cc12 (configuration not stated) [Quinacrine dihydrochloride] | 0.212 | 0.306 | – | – |
| CC[C@H](C)C(=O)O[C@H]1CCC=C2C=C[C@H](C)[C@H](CC[C@@H]3C[C@@H](O)CC(=O)O3)[C@H]21 [Mevastatin] + COC(=O)c1ccc([C@H]2c3[nH]c4ccccc4c3C[C@H](C(=O)OC)N2C(=O)CCl)cc1 [RSL3] | – | – | 0.707 | 0.369 |
| CC1=C[C@]2(O)O[C@@]3(CC2=C(C)C)[C@@H](C)CC[C@@H]13 [Curcumenol] + COC(=O)c1ccc([C@H]2c3[nH]c4ccccc4c3C[C@H](C(=O)OC)N2C(=O)CCl)cc1 [RSL3] | – | – | 0.369 | 0.517 |
